From PubChem BioAssay
In the library only some 2.2% were active in any assay of this set; here they are far more common.
KLF5 inhibitor = kruppel-like factor 5 inhibition. DLD-1 KLF5 promoter-luciferase reporter, luminescence. inhibition, % at 5 µM. 290,000 tested, 0.23% active;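 active = inhibition above a per-plate limit of that plate's mean compound inhibition plus 3 SD, cut at about 60% in these data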;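 note: 0% = DMSO wells and 100% = LY294002 at 200 µM; higher means less KLF5 promoter-driven luciferase light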
BaF3 tox = counter-screen for JAK2V617F inhibitors: parental Ba/F3 viability inhibitors; CellTiter-Glo ATP luminescence; inhibition, % at 5.6 µM; 220,000 tested, 1.1% active; AID 1486;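 active = inhibition above a per-campaign cutoff, the mean inhibition of all tested compounds plus 3 SD, cut at about 27% in these data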;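 note: 0% = DMSO wells and 100% = JAK Inhibitor I control wells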
Ba/F3 V617F tox = loss of viability in JAK2V617F-driven Ba/F3 cells; Ba/F3 EpoR-JAK2V617F viability, ATP luminescence; inhibition, % at 5.6 µM; 220,000 tested, 1.1% active;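 active = inhibition above the campaign mean plus 3 SD over all tested compounds, cut at about 24% in these data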;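 note: cytokine-independent growth of Ba/F3 cells driven by EpoR plus mutant JAK2; 0% = DMSO-treated cells and 100% = JAK inhibitor I control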
APP 5UTR inh = APP translation inhibition | AID 1285 | SH-SY5Y APP 5'UTR-luciferase reporter, luminescence | 190,000 tested, 0.82% active | inhibition, % at 2 µM;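 active = inhibition above a set limit, derived from the sample mean plus 3 SD, cut at about 45% in these data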
IEC-6 tox = kills IEC-6 intestinal cells in KLF5 counter-screen; IEC-6 cytotoxicity, luminescence viability; inhibition, % at 5 µM; 290,000 tested, 0.78% active; AID 1825; in the data active = inhibition above about 22%;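 note: 0% = plate median of test compound wells and 100% = cytotoxic reference compound wells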
aSyn UTR inh = 5' untranslated region of α-synuclein, MLPCN primary screen. alpha-synuclein 5'UTR reporter, inhibitor activity. inhibition, % (tested at 7.5 µM). 300,000 tested, 0.82% active. AID 1813; in the data active = inhibition above about 60%;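 note: H4 neuroglioblastoma cells stably carrying SNCA 5'UTR luciferase fusion; 0% = DMSO wells and 100% = positive control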
The depositor's hits bear a star.

Cc1ccc(CCNc2ccc3ccccc3c2)cn1 was read as KLF5 inhibitor -29.8, BaF3 tox 4.7, Ba/F3 V617F tox -1.2, APP 5UTR inh -10.1, IEC-6 tox 1.0 and aSyn UTR inh 19.1.
Screening Cc1cc(C)cc(NC(=O)/C(C#N)=C/c2cn(CC(=O)NCc3ccco3)c3ccccc23)c1 returned KLF5 inhibitor -33.1, BaF3 tox 7.2, Ba/F3 V617F tox 0.6, APP 5UTR inh 25.1, IEC-6 tox -0.3 and aSyn UTR inh 110.5*.
CCC(O)CC(C(=O)NNc1ccccc1)C(=O)NNc1ccccc1 (configuration not stated) was read as KLF5 inhibitor 1.2, BaF3 tox 7.4, Ba/F3 V617F tox -1.3, APP 5UTR inh -9.5, IEC-6 tox 4.7 and aSyn UTR inh -8.2.
For CC(=O)OC(CC(=O)O)C[N+](C)(C)C (configuration not stated) the results were KLF5 inhibitor -5.9, BaF3 tox 8.1, Ba/F3 V617F tox -1.6, APP 5UTR inh -13.3, IEC-6 tox -8.3 and aSyn UTR inh 67.7*.
Screening O=C(NCCN1C(=O)S/C(=C\c2ccc(OC(F)F)cc2)C1=O)c1cnccn1 returned KLF5 inhibitor 37.8, BaF3 tox 4.7, Ba/F3 V617F tox -0.1, APP 5UTR inh 76.5*, IEC-6 tox 19.1 and aSyn UTR inh 49.7.
`CSc1ccc(C2NN=C(c3ccccc3)S2)cc1` (configuration not stated) gave aSyn UTR inh 67.6*.
For C/C(=N\NC(=O)COc1ccccc1-c1ccccc1)c1ccccn1 the results were KLF5 inhibitor 27.6, BaF3 tox 5.0, Ba/F3 V617F tox 1.4, APP 5UTR inh 62.0*, IEC-6 tox 12.4 and aSyn UTR inh 114.0*.
COc1ccccc1-c1c(-c2ccc(O)cc2O)n[nH]c1C(F)(F)F was read as KLF5 inhibitor -20.3, BaF3 tox 45.1*, Ba/F3 V617F tox 47.7*, IEC-6 tox 8.3 and aSyn UTR inh -23.8.
Cc1cc(C(=O)N/N=C/c2cc(Br)cc(Br)c2OC(=O)c2ccccc2)n[nH]1 was read as KLF5 inhibitor 2.1, BaF3 tox 3.5, Ba/F3 V617F tox -4.6, APP 5UTR inh 31.1, IEC-6 tox 0.4 and aSyn UTR inh 89.3*.
Screening COc1ccc(/C=N/NC(=O)c2cccnc2)cc1CSc1nc2ccccc2s1 returned KLF5 inhibitor -11.8, BaF3 tox 8.5, Ba/F3 V617F tox 4.8, APP 5UTR inh 54.5*, IEC-6 tox 21.2 and aSyn UTR inh 54.3.
Screening COc1ccc(/C=C2\SC(=S)N(CCC(=O)NC3C=CS(=O)(=O)C3)C2=O)cc1 (configuration not stated) returned KLF5 inhibitor -35.9, IEC-6 tox 1.3 and aSyn UTR inh 66.4*.
Screening COc1ccc(NC(=O)Cc2ccccc2)cn1 returned KLF5 inhibitor -4.2, BaF3 tox 1.6, Ba/F3 V617F tox -2.6, APP 5UTR inh -8.6, IEC-6 tox 2.2 and aSyn UTR inh -3.0.
O=C(NC1CC1)C1CCN(C(=O)c2ccccc2Cl)CC1 was read as KLF5 inhibitor -6.2, IEC-6 tox -2.3 and aSyn UTR inh 13.2.
`O=[N+]([O-])c1ccc(Sc2cccc3cccnc23)c([N+](=O)[O-])c1` gave KLF5 inhibitor -13.0, BaF3 tox -0.6, Ba/F3 V617F tox -5.3, APP 5UTR inh 55.2*, IEC-6 tox 0.0 and aSyn UTR inh -4.8.
Cc1ccc(NC(=O)CSCC(=O)NCc2cccc(C(F)(F)F)c2)cc1 was read as aSyn UTR inh 14.9.
CCOC(=O)C1CCCN(S(=O)(=O)c2c(C(=O)N3CCCCC3)c(C)n(C)c2C)C1 (configuration not stated) was read as KLF5 inhibitor -5.2, IEC-6 tox 0.7 and aSyn UTR inh -3.9.
`Cc1ccc(OCCC(=O)OCC(=O)NC(=O)NC2CCCCC2)cc1` gave aSyn UTR inh 2.9.
Screening COc1ccc(C(=O)C(CN2CCCC2)c2ccccc2)cc1 (configuration not stated) returned KLF5 inhibitor -14.8, BaF3 tox 28.7*, Ba/F3 V617F tox 79.7*, APP 5UTR inh 86.0*, IEC-6 tox 6.7 and aSyn UTR inh -112.5.
Screening COc1ccccc1NS(=O)(=O)c1cccs1 returned KLF5 inhibitor -32.8, BaF3 tox 0.5, Ba/F3 V617F tox -2.6, APP 5UTR inh -2.8, IEC-6 tox 3.4 and aSyn UTR inh 24.5.
Screening COc1cccc(NS(=O)(=O)c2ccc3c(c2)CCN3C(C)=O)c1 returned KLF5 inhibitor -0.6, IEC-6 tox 6.4 and aSyn UTR inh -19.4.
For O=[N+]([O-])c1cccc(-c2ccc(/C=N/Nc3nc(N4CCCCC4)nc(N4CCCCC4)n3)o2)c1 the results were KLF5 inhibitor -22.7, BaF3 tox -3.7, Ba/F3 V617F tox -1.8, APP 5UTR inh -23.4, IEC-6 tox -4.8 and aSyn UTR inh 72.5*.
Screening CCOc1ccc(NC(=O)COC(=O)COc2cccc3c2OC(C)(C)C3)cc1 returned KLF5 inhibitor 18.0, IEC-6 tox 8.0 and aSyn UTR inh -15.2.
CCC(=O)OCCNc1cc(Sc2nccn2C)c2nonc2c1[N+](=O)[O-] was read as KLF5 inhibitor -19.5, BaF3 tox 1.3, Ba/F3 V617F tox -2.5, APP 5UTR inh 60.0*, IEC-6 tox -4.9 and aSyn UTR inh 16.3.
Screening CC[n+]1c(/C=C/N(C)c2ccccc2)oc2ccccc21 returned KLF5 inhibitor 6.1, BaF3 tox 72.0*, Ba/F3 V617F tox 85.6*, APP 5UTR inh 1.9, IEC-6 tox 19.7 and aSyn UTR inh -13.4.
For O=C1c2cc(F)ccc2-n2c1nc1ccccc1c2=O the results were KLF5 inhibitor 25.4, IEC-6 tox 12.2 and aSyn UTR inh 65.8*.
For COc1ccc(CN2CCNC(=O)C2CC(=O)NC2CC(C)(C)CC(C)(C)C2)cc1OC (configuration not stated) the results were KLF5 inhibitor 2.4, IEC-6 tox -1.2 and aSyn UTR inh 6.4.
CCc1ccc(/C=C2\SC(=S)N(CCCC(=O)Nc3ccccn3)C2=O)cc1 was read as KLF5 inhibitor -8.3, BaF3 tox 3.7, Ba/F3 V617F tox -0.9, APP 5UTR inh 51.3*, IEC-6 tox -3.7 and aSyn UTR inh 72.6*.
`CCN(C1CCCCC1)S(=O)(=O)c1ccc(S(=O)(=O)NCc2ccncc2)cc1` gave KLF5 inhibitor -6.0, BaF3 tox 55.1*, Ba/F3 V617F tox 44.6*, APP 5UTR inh -18.6, IEC-6 tox 18.2 and aSyn UTR inh -8.3.
Screening CC(C)C1Oc2ccccc2N(CC(=O)N2CCOCC2)C1=O (configuration not stated) returned KLF5 inhibitor 1.4, IEC-6 tox -10.6 and aSyn UTR inh 11.5.
`CCC1CCCCN1CCCNC(=O)c1ccc(N2CCOCC2)c(NS(=O)(=O)c2ccc(OC)cc2)c1` (configuration not stated) gave KLF5 inhibitor -15.2, BaF3 tox 51.6*, Ba/F3 V617F tox -7.6, APP 5UTR inh -0.5, IEC-6 tox -1.5 and aSyn UTR inh -4.0.
For CC(C)CNC(=O)CSc1n[nH]c(=O)n1CCc1ccccc1 the results were KLF5 inhibitor -11.5, IEC-6 tox -6.8 and aSyn UTR inh 4.3.
